Structures are written as SMILES. Several values for one entry are separate records, joined by “and”; a condition that tells them apart may be missing. Equal entries are not always repeated. The whole screen tested about 300,000 compounds, of which about 37,000 (12%) were called active. The sample holds actives, similar compounds and a random draw of the others, so the mix is not that of the screen. Values without a mark were called inactive. Cut-off read from the data, not from the text of the source: active = max response mostly above about 13% (no sharp cut-off); inactive = mostly below about 14%.

The experiment is described as follows: Cycloheximide Counterscreen for Small Molecule Inhibitors of Shiga Toxin. Note: read at 38.3 µM for the half of the compounds with a filed dose; 0% is about no effect. The note with it: cell reporter, cycloheximide protein synthesis inhibition counterscreen; stronger effect = higher value. (In general: A counterscreen serves to expose hits that act by an unwanted route or on another target.)
Regarding `CCN(C(=O)CSc1nc2ccccc2n1CC)C1CCS(=O)(=O)C1` (stereo not given), the max response was 1.92%.
Then `Cc1ccc(C(=O)NCC(=O)OCC(=O)NC2CCCCCCC2)cc1`, with -2.63%; and `CCOC(=O)C(C)n1cnc2scc(-c3ccc(C)c(C)c3)c2c1=O` (stereo not given), with -0.876%.
Next, `O=C(Nc1cccc(F)c1)c1coc(=O)c(Br)c1`: 22.1% (active).
Then `COc1ccc(/C=N/NC(=O)C2CC2)c(OC)c1OC`, with 3.25%; and `CCc1ccc(CN(C)C(=O)CCc2nnc(-c3ccc(-c4ccccc4)cc3)o2)nc1`, with 16.7% (active); and `COc1c(C)cc(C(=O)C2CCCN(S(=O)(=O)c3c(C)noc3C)C2)cc1C` (stereo not given), with 5.32%.
Turning to `COc1ccc(-n2ncc3c2CC(C)(C)CC3NC(=O)CCc2c(C)noc2C)cc1` (stereo not given), the max response was 1.45%.
Next, `COc1ccc([N+](=O)[O-])cc1NC(=O)CCc1ccccc1`: -3.85%; `Cc1cccc(N2C(=O)SC(N(CC(=O)O)c3cccc(C)c3)C2=O)c1` (stereo not given): 31.1% (active); `Cc1cccc(C(=O)Nc2ccc3c(c2)C(=O)N(CC(C)C)C3=O)c1`: 10.4%.
Next, `O=C(Nc1ccccc1Cl)c1ccc2nsnc2c1`: 30.7% (active).
Then `O=C(NCC(=O)N1CCN(c2ccccc2F)CC1)c1cccs1`, with 23.4% (active).
Take `Cc1cc(C)c2nc(N3CCC(C(=O)NCCN4CCOCC4)CC3)sc2c1`: the max response is -2.32%.
Then `O=C(Nc1ccc2c(c1)CCC2)c1ccc(Br)s1`, with 72% (active); and `Cc1ccc(-c2nn(-c3ccccc3)cc2/C=C/C(=O)Nc2cccc(S(N)(=O)=O)c2)cc1`, with 6.92%.
Next, `Nc1nc(NCc2ccccc2)n(-c2ccccc2)n1`: -3.49%.
As to `CC(C)CNC(=O)C(=O)NCc1ccccc1`, the max response is -1.62%.
Next, `COc1ccc(CCN2C(=O)N(c3ccc(OC)cc3)C(=O)C2CC(=O)Nc2ccc(OC)cc2)cc1` (stereo not given): 1.2%.
Next, `N#Cc1c(NC(=O)C2CC(Cl)=CCC2C(=O)O)sc2c1CCCCC2` (stereo not given): -1.59%.
Then `O=C(CSc1nc2ccc([N+](=O)[O-])cc2[nH]1)c1ccc(Cl)cc1`, with 3.9%; and `Cc1cc2c(c(=O)n1C)C(C(C)C)C(C#N)=C(N)O2` (stereo not given), with -2.6%; and `COC(=O)c1ccc(NC(=O)C(C)N2C(=O)c3ccccc3C2=O)cc1` (stereo not given), with -1.97%.
Consider `COc1c(Cl)cc(C(=O)Nc2ccc(Cl)cn2)cc1Cl`, for which the max response was 11.7%.
Then `Cc1ccc2[nH]c(=O)c(CN(CC3COCCO3)C(=O)Nc3ccccc3C)cc2c1` (stereo not given), with -2.55%; and `CCSc1nnc(-c2cc3c(s2)-c2ccccc2CC3)o1`, with 40.7% (active); and `CCN(CC)c1ccc(/C=N/NC(=O)CNC(=O)c2cccs2)cc1`, with 19.2% (active).
Next, `CCOc1cc(N2CCOCC2)c(OCC)cc1NC(=O)c1ccc(C)s1`: -4.86%; `Cc1ccc(S(=O)(=O)NCC2CCC(C(=O)N3CCOCC3)CC2)cc1` (stereo not given): 3.28%.
Then `CC(C)(C)N(Cc1ccccc1)C(=O)c1ccncc1`, with -0.936%; and `COc1ccc(NC(=O)N2CCCC2C(=O)NCc2ccccc2Cl)cc1` (stereo not given), with -3.43%; and `Cc1cc(C)c[n+](-c2nc3ccccc3nc2[N-]S(=O)(=O)c2cccs2)c1`, with -0.756%.
In the case of `CC(=N\NC(=O)c1cc(Br)ccc1O)/C(=N/O)C(=O)Nc1ccccc1`, the max response was 23.2% (active).
Next, `CCCc1nc2oc3c(OCC)ncnc3c2c2c1COC(C)(C)C2`: -2.02%.
Next, `COc1cccc(-c2cc(C(=O)N/N=C/c3ccc(OC)c(COC(C)=O)c3)c3ccccc3n2)c1`: 2.97%; `O=C(c1n[nH]c2c1CCC2)N1CCCC(Nc2cccc(F)c2)C1` (stereo not given): 10.7%; `Cn1cc(C(=O)NCc2ccccc2F)cn1`: -3.82%.
`Cc1cc(/C=N/NC(=O)CC2(C)OCCO2)c(C)n1-c1ccc(Cl)c(Cl)c1`: the max response was -1.92%.
Then `Cc1cc(C)c2c(=O)[nH]c(SCC(=O)Nc3ccc(Br)cc3)nc2n1`, with -1.25%.
With `CCOc1ccc(S(=O)(=O)NCCCn2ccnc2)cc1NC(C)=O`, the max response is -3.29%.
Then `O=C(/C=C/Nc1ccc(S(=O)(=O)Nc2cnc3ccccc3n2)cc1)c1cccnc1`, with 19.6% (active); and `NS(=O)(=O)c1cc(C(=O)NCCOc2ccccc2)c(Cl)cc1Cl`, with -1.96%; and `CCCCNC(=O)CSc1nc2ccc(NC(=O)CSc3nnc(N)s3)cc2s1`, with 2.41%.
Next, `CCCc1nc(NCc2ccc3c(c2)OCO3)c2nnn(Cc3ccccc3Cl)c2n1`: -2.15%.
For `O=C(NNc1ccccn1)c1ccc(Cl)nc1`, the max response is 2.34%.
Then `Fc1cc(F)c2nc(Nc3nc4c(F)cccc4s3)sc2c1`, with 13.2% (active); and `CN1C2C=C(N(C(=O)c3ccc(Cl)cc3)c3ccccc3)CC1CC2` (stereo not given), with -2.76%; and `COc1ccc(C(=O)NCc2nnc(SCC(=O)Nc3cccc(OC)c3)o2)cc1`, with -4.63%.
Then `c1ccc(-n2ncc3c2ncn2c(C4CCCCC4)nnc32)cc1`, with -1.23%.
Then `O=C(C[n+]1ccccc1)N/N=C/c1ccc(O)cc1`, with -3.62%; and `O=C(Nc1cccc(C(=O)N2CCCC2)c1)c1ccccc1`, with -1.45%.
`Nc1[nH]c(=S)nc2nc(-c3ccccc3)c(-c3ccccc3)nc12`: the max response was -2.36%.
Then `COc1ccc(S(=O)(=O)N2CCN(C)CC2)c(C)c1`, with -3.62%; and `Cn1cnnc1SCc1nnc(-c2ccccc2Br)o1`, with 24% (active).
Next, `CC(C)Oc1ccc(CC(=O)NNC(=S)Nc2ccc(Br)cc2)cc1`: -3.17%; `Cn1nc(C(F)(F)F)c(C(=O)Nc2cccc(C(F)(F)F)c2)c1SCc1ccc(Cl)cc1`: -3.55%.
Next, `Cc1ccc2[nH]cc(CCNC(=O)C3CCCCC3)c2c1`: 0.628%.
Regarding `CCCCC(CCC(=O)Nc1ccc(C(=O)OCC)cc1)C(=O)O` (stereo not given), the max response is 0.691%.
For `C=CCc1cccc2cc(C(=O)OCC)c(=O)oc12`, the max response is -2.44%.
Next, `COc1ccc2[nH]c3c(C)c4cc[n+](C)cc4c(C)c3c2c1`: -3.46%.
Then `C=C(C)COc1ccc(-c2ncncc2-c2ccc(OC)cc2)c(O)c1`, with 13.2%.
In the case of `O=C(NCC(=O)N1CCN(c2ncc(C(F)(F)F)cc2Cl)CC1)c1ccc(Br)o1`, the max response is -1.14%.
With `CC1=C(C)CC(C(=O)NNC(=O)c2ccccc2O)C(C(=O)O)C1` (stereo not given), the max response was 15.2% (active).
Then `COc1ccc(Cl)cc1NC(=O)[C@@H]1CCCN1C(=O)c1cccs1`, with 4.64%; and `Cn1cccc1/C=N/NC(=O)CNc1cccc2ccccc12`, with 4.6%.
Then `Cc1nc(-c2ccccc2)cn2c1nc1ccccc12`, with 12.4%; and `O=C(NC1CC1)C(Cc1ccccc1)NS(=O)(=O)c1ccccc1F` (stereo not given), with -2.2%; and `CCCCn1nc(C(=O)N2CCc3ccccc32)c2ccccc2c1=O`, with 1.07%.
Then `CN(C(=O)c1cccc([N+](=O)[O-])c1)c1ccccc1C(=O)NCc1ccccc1`, with -2.25%; and `Cc1cc(Cl)nc(NC(=O)Nc2cccc(Cl)c2)n1`, with 19.5% (active); and `COc1ccc(-n2c(C)cc(C(=O)COC(=O)c3cc(OC)c(OC)cc3NC(=O)c3cccs3)c2C)cc1`, with -3.59%.
In the case of `CC(=O)c1ccc(N2Cc3ccccc3C2)cc1`, the max response was 29.2% (active).
Next, `Cc1ccc2oc(=O)c3cnn(CC(=O)N4CCCCCC4)c3c2c1`: -10.3%.
Next, `CC(C)CC(NC(=O)C1CCCN1C(=O)[C@@H](C)NC(=O)OCc1ccccc1)C(=O)NCC(N)=O` (stereo not given in full): 18.5%; `O=C(CSc1ncccn1)NC(=O)NCc1ccccc1`: -1.54%.
Then `O=C(Cc1ccc(Cl)c(Cl)c1)Nc1ccc(SC(F)F)cc1`, with 32.1% (active).
`COc1ccc(C)cc1NC(=O)NCc1ccccn1`: the max response was -3.22%.
In the case of `O=C(C1CCCO1)N(Cc1ccccc1)c1ccccc1` (stereo not given), the max response is -0.517%.
Next, `CN1C(=O)[C@H]2[C@@H](C3CC3)N3C(=O)CN(Cc4ccccc4)C(=O)[C@@]3(C)[C@H]2C1=O`: -0.826%; `Cc1cccc(-n2c(SCC(=O)Nc3cccc(S(=O)(=O)NC4=NCCCCC4)c3)nc3ccccc3c2=O)c1C`: -4.44%; `CN(C)CCN(C(=O)C1=COCCO1)c1nc2ccc(Cl)cc2s1`: 36.4% (active).
Next, `Cc1cccc(-n2cc(CN3CCN(C(=O)c4ncn[nH]4)CC3)c(-c3cccc(F)c3)n2)c1`: 20.6% (active); `O=c1c(-c2ccccc2)cnc2n1CCS2`: -4.67%.
Turning to `O=C(COc1ccc(Cl)cc1)Nc1ccc2c(c1)OCO2`, the max response is 15.8% (active).
Next, `COc1ccc(C(C(O)C(=O)c2c[nH]c3ccccc23)N2CCN(c3ccccc3)CC2)cc1` (stereo not given): 11.6% (active); `CC(=O)c1sc(NC(=O)c2ccc(C)cc2)nc1C`: 54.3% (active).
On to `CCOC(=O)C1=C(c2ccc(OC)cc2)C(=O)c2ccccc2C1=O`, for which the max response is 1.07%.
Next, `COc1ccc2c3c1O[C@H]1C[C@@H](O)C=C[C@@]31CCN(C)C2`: -0.885% and -4.86%; `CCCc1c(C(=O)N/N=C(\C)CCc2ccc(OC)cc2)nnn1-c1nonc1N`: 11%.
Next, `COc1ccccc1NC(=O)Nc1nnc(Cc2ccc(F)cc2)s1`: -1.91%; `CS(=O)(=O)c1ccc2nc(NC(=O)C3CCCCC3)sc2c1`: 9.31%.
Then `CCCC[C@]12Cc3cc(OC)c(OC)cc3C(O1)C1=C(CC3(CCCCC3)OC1=O)O2`, with -1.97%.
`O=C(OCc1nnc(-c2ccccc2)o1)c1ccc2c(c1)C(=O)N(CCc1ccccc1)C2=O`: the max response is -1.64%.
In the case of `CCC(=O)Nc1ccc(C(=O)N2CCN(C(=O)c3ccco3)CC2)cc1`, the max response was -1.69%.
Consider `CCCn1nc(NC(=O)C(C)C)c2cc3cc(OC)ccc3nc21`, for which the max response is 17%.
Turning to `Cc1cccc(N2CCN(Cc3nc(C4CC4)no3)CC2)n1`, the max response was -2.08%.
Next, `CCc1ccccc1NC(=O)c1ccc2c(c1)CCN2S(C)(=O)=O`: -1.1%; `CCOC(=O)N1CCN(C(=O)c2cn(C)c3ccc(S(=O)(=O)N(CC)CC)cc3c2=O)CC1`: -2.19%.
For `COCCCNC(=O)/C=C/c1ccc(OCc2c(F)cccc2Cl)cc1`, the max response was -7.84%.
Regarding `COc1cc2c(cc1OC)C(c1cccc([N+](=O)[O-])c1)=NCC2`, the max response was -3.32%.

The values above are taken from PubChem BioAssay AID2314 (National Center for Advancing Translational Sciences (NCATS), 2010).
